PABP1 MLLE inh: blocks PAM2 peptide binding to the PABP1 MLLE domain. P11940. GST-MLLE / FITC-PAM2 fluorescence polarization. inhibition, % at 20 µM. actives 0.36% (n = 360,000). AID 588489; in the data active = inhibition above about 35%, passing the limit was not always enough;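 note: plate controls were DMSO wells with GST-MLLE for no effect and wells lacking GST-MLLE protein for full effect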
Target sequence (P11940 whole entry, looked up, the tested form may be a part): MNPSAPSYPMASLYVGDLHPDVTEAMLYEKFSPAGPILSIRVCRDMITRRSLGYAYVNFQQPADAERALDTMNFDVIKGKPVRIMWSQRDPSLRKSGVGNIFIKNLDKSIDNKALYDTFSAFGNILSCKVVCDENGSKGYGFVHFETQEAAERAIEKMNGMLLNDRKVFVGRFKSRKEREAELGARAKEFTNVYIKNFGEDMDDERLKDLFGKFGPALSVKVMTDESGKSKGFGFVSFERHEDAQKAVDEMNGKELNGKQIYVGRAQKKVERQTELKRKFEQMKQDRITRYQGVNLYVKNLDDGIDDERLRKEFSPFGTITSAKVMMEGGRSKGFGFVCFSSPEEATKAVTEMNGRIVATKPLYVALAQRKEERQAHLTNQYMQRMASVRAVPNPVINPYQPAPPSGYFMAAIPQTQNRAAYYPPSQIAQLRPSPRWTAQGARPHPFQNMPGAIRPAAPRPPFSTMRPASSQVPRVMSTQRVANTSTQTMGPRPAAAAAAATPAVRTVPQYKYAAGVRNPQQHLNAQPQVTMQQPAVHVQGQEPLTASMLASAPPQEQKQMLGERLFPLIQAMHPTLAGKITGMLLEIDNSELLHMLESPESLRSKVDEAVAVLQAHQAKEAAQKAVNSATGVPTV
EBV gp42 block: EBV gp42 inhibition; Fluorescence polarization binding assay, mP read-out; actives 0.42% (n = 220,000); inhibition, % (tested at 21.74 µM); Q1HVG2; in the data active = inhibition above about 50%
PABP polyA inh: PABP-poly(A) binding inhibition; P11940; AID 2014; calls only at 35 µM; actives 1% (n = 290,000); PABP-poly(A) RNA binding, fluorescence polarization;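 note: calls also rest on retests at 20 µM and on dose response follow-up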
MEX-5 binding: C. elegans MEX-5 TCR-2 RNA binding activity. MEX-5/FITC-TCR2 RNA binding, fluorescence polarization; stronger effect = lower value. activity score (negative = inhibition of binding), % at 10 µM. actives 0.38% (n = 300,000). AID 1832;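 active = inhibition past about -25% in most replicates, and total fluorescence under double the plate's negative control median, limit read from the data; inconclusive = replicates evenly split on the limit, or fluorescence at least double controls; inactive = too little inhibition in most replicates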;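 note: 0% = DMSO and -100% = 5 µM competing unlabeled TCR2 RNA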
eIF4H inh: inhibitors of RNA binding by human eIF4H. actives 0.94% (n = 290,000). eIF4H fluorescence polarization binding assay. AID 2012. Q15056. inhibition, % at 35 µM;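 note: calls also rest on retests at 20 µM and on dose response follow-up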
* = called active by the depositor; i = inactive; ? = inconclusive; nt = no result shown; + = active, no number. A selection: hits, their analogues and other compounds. The true share with any hit is near 1.8%. Unless noted, the rule behind the calls is not given here.

SMILES | PABP1 MLLE inh | EBV gp42 block | PABP polyA inh | MEX-5 binding | eIF4H inh
Cc1ccc(CNC(=O)C2(C)CCN2C(=O)Cc2ccc(-c3ccccc3)cc2)cc1 (stereo not drawn) | -3 | nt | nt | nt | nt
CC1(C(=O)NCc2ccco2)Cc2c(-c3cccc(C(N)=O)c3)ccnc2O1 (stereo not drawn) | -10 | nt | nt | nt | nt
CCC(=O)NC(=S)Nc1ccc(S(=O)(=O)N2CCN(C)CC2)cc1 | 0 | 0 | i | -1 | -4
Cc1cccc(S(=O)(=O)NC(=O)C2(C)CCN2C(=O)c2ccccc2)c1 (stereo not drawn) | 3 | nt | nt | nt | nt
O=C1c2cccc3cc([N+](=O)[O-])cc(c23)C(=O)N1CCN1CCCC1 | 50* | 4 | i | -7 | 81
COC1=C/C(=C/c2c(N)n3cc(C)sc3nc2=O)C=CC1=O | -148 | -197 | i | 1 | 60*
COc1ccc(/C=C2/NC(=O)N(Cc3ccccc3F)C2=O)cc1OC | -3 | -2 | + | 1 | ?
COc1cc(C(=O)N/N=C/c2ccc3c(c2)c2ccccc2n3C)ccc1O | 5 | nt | i | 2 | 9
Cc1cccc(/C=N/NC(=O)Cn2nc(C)cc2C)n1 | 4 | -11 | + | -2 | 102*
CCN(CC)C(=O)Cn1ncc2c1-c1ccccc1OC2 | 4 | -5 | i | 0 | 63*
CCCNC(=O)C1(C)CCN(Cc2ccc(C)c3ccccc23)C1 (stereo not drawn) | 8 | nt | nt | nt | nt
O=C(N/N=C/c1ccc(N2CCOCC2)cc1)c1ccncc1 | -12 | nt | nt | nt | nt
COc1ccccc1N1CC(C(=O)OC(C)C(=O)Nc2ccc(F)cc2)CC1=O (stereo not drawn) | -47 | nt | nt | nt | nt
CCOc1ccc(-c2cncc3nccn23)cc1 | 0 | nt | nt | nt | nt
CCOC(=O)N1CCC(N(CCN(C)C)C(=S)Nc2ccccc2OCC)CC1 | 22 | -5 | + | 1 | +
CCCCC1=CC2=CC(=O)C(C)(OC(=O)CC)C(=O)C2=CN1c1ccccc1 (stereo not drawn) | 3 | -6 | + | -3 | 83
Cc1ccc(CCNC(=O)c2coc3nc4ccccc4nc23)cc1 | -28 | -28 | + | -15 | 73
Cc1[nH][nH]c(=O)c1N=Nc1ccc(S(N)(=O)=O)cc1 | 3 | nt | nt | -59* | nt
CCOC(=O)CSc1nc2c(c(=O)[nH]c(=O)n2C)n1CCc1ccccc1 | -3 | -3 | i | 0 | -10
O=c1cc2c(=O)oc3cc(O)c(O)oc3c2c(O)c1O | 30 | -12 | + | -84* | 92*
O=C(CC1Sc2ncnn2C1=O)Nc1ccc(Cl)cc1 (stereo not drawn) | nt | -31 | i | 1 | -1
CCc1ccc(-c2csc(NC(=O)C3=NN(c4ccccc4)C(=O)CC3)n2)cc1 | -18 | -18 | i | -3 | +
O=C(NCc1ccncc1)C1Cc2c(-c3ccccc3Oc3ccccc3)ccnc2O1 (stereo not drawn) | 7 | nt | nt | nt | nt
Cc1ccc(C2C3=C(CCCC3=O)Nc3[nH]c(=S)[nH]c(=O)c32)cc1 (stereo not drawn) | 27 | 82* | i | -1 | -7
CCN(CC)c1ccc(C2Nc3cccc4cccc(c34)N2)c(O)c1 | 7 | nt | i | nt | 10
SMILES | PABP1 MLLE inh | EBV gp42 block | PABP polyA inh | MEX-5 binding | eIF4H inh
Cc1cc(C=C2C(=O)c3ccccc3C2=O)c(C)n1-c1ccccc1 | -12 | 57* | i | -8 | 57
O=C(NC(=S)Nc1ccc(S(=O)(=O)N2CCCCC2)cc1)c1cccs1 | 44* | 1 | i | 1 | 2
O=C(OCCN1C(=O)c2cccc3c(N4CCOCC4)ccc(c23)C1=O)c1cccc(Cl)c1 | nt | 152* | i | ? | ?
O=C(NCc1ccccc1)c1cc(C2CCCN(S(=O)(=O)c3cccs3)C2)on1 (stereo not drawn) | 8 | nt | nt | nt | nt
CC(C)(C)N1CC(c2nc3ccccc3n2CCOc2ccccc2)CC1=O (stereo not drawn) | 0 | 67* | i | 0 | -2
COc1cc2[nH]c(=S)n(NC(=O)c3ccccc3)c(=O)c2cc1OC | 36* | -9 | i | 1 | 2
COc1cc(C=C2C(=O)c3ccccc3C2=O)cc(OC)c1OC | -11 | 95* | i | -54* | 12
CC/C(=N/Nc1cccc(C)c1)c1cnnc(SC)n1 | 48 | -11 | i | -33* | ?
CCOc1ccc(Oc2c(/C=N/NC(N)=O)c(C)nn2-c2ccccc2)cc1 | 0 | 2 | i | 4 | -4
O=C1c2cccc3c(O)ccc(c23)C(=O)N1Cc1ccco1 | i | 172* | ? | ? | ?
COc1ccc(C(=S)N2CCN(c3ccccc3C)CC2)cc1 | 42* | -22 | i | 0 | -6
COc1cccc(Nc2ncccc2C(=O)NCc2ccccc2)c1 | -3 | 68* | + | nt | 85*
COc1ccc2oc3cc(NCCN(C)C)ccc3c(=O)c2c1 | -4 | nt | nt | nt | nt
Cc1cc(O)c(C2=Nc3ccccc3SC(c3ccc(Cl)cc3)C2)c(=O)o1 (stereo not drawn) | 27 | 15 | i | -1 | -4
O=C(Oc1cccc2ccccc12)c1cc(Cl)nc2ccccc12 | 5 | -3 | i | 1 | 4
CCc1cccc(NC(=O)CCS(=O)(=O)c2ccc(Br)cc2)c1 | -8 | nt | i | -1 | 81*
COc1ccccc1CN(C)C[C@@H]1OCc2cnnn2CCCC(=O)N([C@@H](C)CO)C[C@H]1C | 14 | nt | nt | nt | nt
O=C(COC(=O)CCOc1ccccc1)NCc1ccco1 | -8 | 7 | + | 1 | 94*
CCOc1ccc(C2OC34CCCCC3C(C#N)(C#N)C2(C#N)C(=N)O4)cc1OC (stereo not drawn) | 86 | 0 | ? | -29* | ?
Oc1ccc(-c2nc(-c3ccc(O)c(O)c3)cs2)cc1 | -3 | 0 | i | -68* | 1
O=C1NC(=S)SC1=Cc1ccccn1 | 7 | nt | nt | nt | nt
Cc1cc(C)cc(NC(=O)c2sc3nc(C)cc(C)c3c2N)c1 | 25 | nt | i | 2 | -3
Cc1oc(C(=O)O)cc1COc1cccc2cccnc12 | 2 | -7 | i | -4 | 92*
CN(C)CCCNc1cc(O)c2ncccc2c1 | 41* | nt | nt | nt | nt
O=C(CSc1nc2ccccc2s1)c1cc2ccccc2o1 | -10 | -62 | + | 1 | 60*
CN1CCN(C2=C(Cl)C(=O)N(CCc3ccccc3)C2=O)CC1 | 51* | 8 | i | -1 | ?
COc1cccc(-n2c(SCC(N)=O)nc3ccccc3c2=O)c1 | -70 | -54 | i | 1 | 58*
CC(C)(C)OC(=O)N(CC1CCNCC1)C(=O)c1[nH]c(C(F)(F)F)nc1-c1ccccc1 | 7 | nt | nt | nt | nt
O=C(NNS(=O)(=O)c1ccc(F)cc1)c1ccc(S(=O)(=O)N2CCCCC2)cc1 | 4 | -1 | i | -4 | +
